High-throughput results deposited in PubChem by several laboratories.
The list is not random: actives were taken first. Their share in the collection is about 2.1%.
HIV Env fusion: inhibitors of HIV-1 Env-driven cell-cell fusion, primary screen, HeLa-JRFL effector, CEM21 target cells, luciferase; inhibition, % at 12.3 µM; actives 1.1% (n = 360,000);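 active = mean replicate inhibition score of at least 50 and every replicate individually at or above 50; inconclusive = only one of the two criteria met; inactive = mean below 50 and not all replicates reaching 50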;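 also: 0% = plate neutral controls and 100% = maraviroc near 300 nM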
aDG glyco act: activators of alpha-DG glycosylation, primary screen, uHTS, Pro5-aDG cells, AlphaScreen; alpha-DG glycosylation AlphaScreen (IIH6); 0% Pro5, 100% B10-LARGE cell signal; activation, % at 10 µM; actives 0.22% (n = 360,000); AID 624168, 2012;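 active = activation of at least 8% versus controls, or a plate z-score of at least 8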;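 also: Pro5 are CHO cells carrying HIG-tagged alpha-DG that lacks glycosylation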
NR2F2 inh: NR2F2 transcriptional activity inhibitors, primary screen, cell-based, luciferase reporter, HEK293T, luminescence; COUP transcription factor 2 (Homo sapiens), P24468; HEK293T NGFI-A luciferase reporter; inhibition, % at 8.6 µM; actives 0.7% (n = 370,000);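 active = inhibition above a per-plate cutoff, mean inhibition of test wells between control levels plus 3 SD, cut at about 38% in these data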;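 also: cells cotransfected with COUP-TFII expression vector driving the NGFI-A reporter; 0% = median of COUP-TF2 test wells and 100% = reporter-only cells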
Target sequence (P24468 whole entry, looked up): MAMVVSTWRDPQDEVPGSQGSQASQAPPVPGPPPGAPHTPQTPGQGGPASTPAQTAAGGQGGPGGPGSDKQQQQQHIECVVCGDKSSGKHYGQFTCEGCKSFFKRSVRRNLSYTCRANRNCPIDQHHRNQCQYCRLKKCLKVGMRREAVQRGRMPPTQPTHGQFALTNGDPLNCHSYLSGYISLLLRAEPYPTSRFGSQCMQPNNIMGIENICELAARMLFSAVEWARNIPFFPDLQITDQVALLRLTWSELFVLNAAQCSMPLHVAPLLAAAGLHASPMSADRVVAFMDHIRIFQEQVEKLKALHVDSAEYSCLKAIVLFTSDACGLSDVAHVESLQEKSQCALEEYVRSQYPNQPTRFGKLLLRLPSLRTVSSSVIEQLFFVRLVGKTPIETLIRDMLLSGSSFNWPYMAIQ
Gli-Sufu block: Gli-Sufu pathway antagonists, primary screen, luciferase luminescence, Sufu-KO-LIGHT cells, uHTS. Sufu-KO-LIGHT fibroblasts, Gli luciferase reporter luminescence. actives 0.74% (n = 340,000). AID 588413, 2011. inhibition, % at 5 µM;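 active = inhibition above about 55%, limit read from the data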;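 also: 0% = DMSO-treated cells and 100% = wells with medium but no cells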
GalR3 antagonist: GalR3 antagonists in HEK293 cells, primary screen, cell-based, fluorescence readout. Galanin receptor type 3 (Homo sapiens), O60755. HEK293 GalR3-CNG cAMP membrane potential fluorescence; galR3 body fused to GalR1 C-terminus. inhibition, % at 3 µM. actives 0.44% (n = 360,000). AID 651719, 2012;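 active = inhibition above the screen-wide average plus 3 SD, cut at about 13% in these data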;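 also: forskolin and galanin both at EC90 stimulate the cells; cAMP rise reported by CNG channel membrane potential dye signal; 0% = forskolin plus galanin with DMSO and 100% = forskolin alone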
Gal4-VP16 ctr: Gal4-VP16 luciferase reporter inhibitors, counter-screen for COUP-TFII antagonist project, cell-based, luminescence, HEK293; actives 25% (n = 2,500); shares compounds with NR2F2 inh; inhibition, % at 8.5 µM; in the data active = inhibition above about 13%
NR2F2 inh conf: NR2F2 transcriptional activity inhibitors, confirmation, cell-based, luciferase reporter, HEK293, triplicate; shares compounds with NR2F2 inh; HEK293 NGFI-A luciferase reporter, luminescence; inhibition, % at 8.5 µM; actives 45% (n = 2,500); AID 687008, 2013;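 active = mean inhibition over three repeats above a set limit taken from the earlier primary screen, cut at about 38% in these data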;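 also: 100% = cells given the luciferase reporter alone without the COUP-TF2 vector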
Starred values were filed as active, the others as inactive; ? = inconclusive; / = not tested or not shown; [ ] = remark or other dose.

SMILES	HIV Env fusion	aDG glyco act	NR2F2 inh	Gli-Sufu block	GalR3 antagonist	Gal4-VP16 ctr	NR2F2 inh conf
COc1ccc(C[C@H](N)C(=O)N[C@H]2[C@@H](O)[C@H](n3cnc4c(N(C)C)ncnc43)O[C@@H]2CO)cc1	31	0	99*	90*	/	48*	97*
C[C@@H]1CN([C@@H](C)CO)S(=O)(=O)c2ccc(-c3cncnc3)cc2O[C@@H]1CN(C)C(=O)C1CCCCC1	-4[16.7 µM]	/	/	/	/	/	/
CCCn1c(NC(=O)c2cccc(S(=O)(=O)N3CCCC3)c2)nc2ccccc21	132*	0	45*	-7	-6	-6	28
O=[N+]([O-])c1ccc(C[n+]2cccc3c4ccccc4ccc32)cc1	3	0	58*	22	0	-1	30
Cc1ccc(-c2cnc3c(c2)C(=O)N([C@H](C)CO)C[C@H](C)[C@H](CN(C)C(=O)c2cccc(F)c2)O3)cc1	13[16.7 µM]	/	/	/	/	/	/
C/C(CC(C)(C)C1CCCCC1)=N\NC(N)=S	-2	2	59*	36	-3	17*	64*
CC(C)CNS(=O)(=O)c1ccc(CCC(=O)N2CCN(Cc3ccc4c(c3)OCO4)CC2)cc1	79*	1	45*	26	-1	-5	16
CCOC(=O)N1CCN(C(=O)C(NC(=O)c2ccc(C(C)(C)C)cc2)C(C)C)CC1 (configuration not stated)	11	0	40*	/	-3	-4	0
C[C@@H]1CN([C@H](C)CO)C(=O)c2cc(NC(=O)CCC(F)(F)F)ccc2O[C@@H](C)CCCCO[C@@H]1CN(C)S(C)(=O)=O	2[16.7 µM]	/	/	/	/	/	/
CC(C)C#Cc1ccc2c(c1)O[C@@H](CN(C)C(=O)C1CCCCC1)[C@H](C)CN([C@@H](C)CO)S2(=O)=O	36[16.7 µM]	/	/	/	/	/	/
CN(CC(=O)Nc1cccc(S(=O)(=O)N2CCCC2)c1)CC(=O)Nc1ccc(F)c(F)c1F	2	0	0	12	-6	/	/
O=C(Nc1cccc(O)c1)c1cc(-c2ccc3c(c2)OCO3)on1	-20	0	43*	-152	-8	-2	16
O=C(NCc1cccnc1)c1ccc(COc2ccc(Cl)cc2)cc1	43	4	66*	24	-2	-17	4
C[C@@H]1CN([C@@H](C)CO)C(=O)c2cc(NS(C)(=O)=O)ccc2O[C@@H](C)CCCCO[C@@H]1CN(C)C	1[16.7 µM]	/	/	/	/	/	/
C=CCCC1CN(Cc2ccc(OC)cc2)S(=O)(=O)c2c(NCc3cc(OC)c(OC)c(OC)c3)cccc2O1 (configuration not stated)	-3	/	43*	/	-6	0	28
O=c1c2ccccc2cnn1-c1nc2ccccc2[nH]1	63*	0	96*	81*	1	53*	70*
CC(C)(C)c1ccc(OCCC(=O)Nc2cccc(S(=O)(=O)NC3=NCCCCC3)c2)cc1	?	0	40*	-2	-3	-2	11
Cc1onc(-c2ccccc2Cl)c1C(=O)Nc1cccc2cccnc12	/	0	43*	-3	-3	4	33
COc1ccc(NC(=O)Nc2ccc3c(c2)CC(=O)N([C@H](C)CO)C[C@@H](C)[C@@H](CN(C)Cc2ccc(-c4ccccc4)cc2)O3)cc1	8[16.7 µM]	/	/	/	/	/	/
C[C@H](CO)N1C[C@H](C)[C@H](CN(C)Cc2ccncc2)Oc2ccc(NC(=O)C3CCCCC3)cc2C1=O	8[16.7 µM]	/	/	/	/	/	/
CC(C)CCn1cnc2c(sc3nc4c(cc32)CSC(C)(C)C4)c1=O	-23	1	55*	-15	-3	-57	24
COC(=O)c1c(-c2cccc3ccccc23)csc1NC(=O)Cc1ccc(OC)c(OC)c1	/	0	41*	25	-1	2	29
COc1cccc(S(=O)(=O)N[C@@H]2CC[C@@H](CCn3cc(-c4ccccn4)nn3)O[C@@H]2CO)c1	-3[16.7 µM]	/	/	/	/	/	/
CCOC(=O)C1CCN(CC(=O)Nc2c(C(=O)OC)[nH]c3ccc(Cl)cc23)CC1	/	2	41*	-7	-5	4	32
CCOC(=O)c1nccnc1C(=O)Nc1cccc(C(F)(F)F)c1	-5	0	-10	26	5	/	/
SMILES	HIV Env fusion	aDG glyco act	NR2F2 inh	Gli-Sufu block	GalR3 antagonist	Gal4-VP16 ctr	NR2F2 inh conf
Cc1cccc(CN(C)C[C@@H]2OCc3cn(nn3)CCCC(=O)N([C@H](C)CO)C[C@H]2C)c1	20[16.7 µM]	/	/	/	/	/	/
CC(=NNC(=S)N1CCCC1)c1ccccn1	33	-1	15	/	-6	/	/
Clc1ccc(-n2ncc3c(N4CCCCCC4)ncnc32)cc1	-65	0	92*	/	7	80*	100*
CCn1cc(CCCC(=O)NCc2cccc(OC)c2)c2ccccc21	7	0	38*	12	-9	-5	7
C=C1C(=O)[C@]23C[C@H]1CC[C@H]2[C@]1(C)CCC[C@@](C)(C(=O)OC)[C@H]1C[C@@H]3O	/	/	94*	/	/	71*	60*
C=CCn1c(O)c(N=NC(=S)Nc2ccccc2F)c2ccccc21	46	-1	22	51	-8	/	/
O=C(Nc1ccc2c(c1)OCO2)N[C@H]1CC[C@@H](CCNC(=O)C2CC2)O[C@@H]1CO	6[16.7 µM]	/	/	/	/	/	/
Nc1nc2cc3c(cc2cc1C(=O)NCCc1c[nH]c2ccccc12)OCO3	21	/	66*	/	4	-2	52*
Nc1cccc(-c2cc3ccccc3oc2=O)c1	-23	0	57*	4	-5	8	7
O=C(Nc1ccccc1)N1CCN(Cc2ccc(Cl)cc2)CC1	7	0	10	7	-3	/	/
COc1cc(C)c(Br)cc1S(=O)(=O)NCc1cccs1	-6	0	-13	27	-4	/	/
CN1/C(=C\C(=O)COC(=O)CN2C(=O)C3CC=CCC3C2=O)C(C)(C)c2ccccc21 (configuration not stated)	-74	0	-17	9	1	/	/
CCOc1ccc(-c2nnc3n2N=C(c2ccc(OC)cc2)CS3)cc1	-68	0	11	12	1	/	/
C[C@@H]1CN([C@@H](C)CO)C(=O)c2cc(-c3cccc(F)c3)cnc2O[C@H]1CN(C)S(=O)(=O)c1cccc(F)c1	2[16.7 µM]	/	/	/	/	/	/
CC1=CC(=O)C(C(C)C)=C/C1=N\OS(=O)(=O)c1ccc(F)cc1	/	/	92*	/	/	29*	15
COc1ccc(NC(=O)N(C)C[C@H]2Oc3ncc(-c4cccnc4)cc3C(=O)N([C@H](C)CO)C[C@@H]2C)cc1	-6[16.7 µM]	/	/	/	/	/	/
O=C(NCC[C@H]1CC[C@H](NS(=O)(=O)c2ccc(F)cc2)[C@H](CO)O1)Nc1ccc(Cl)cc1	1[16.7 µM]	/	/	/	/	/	/
